This note sets out measurements from PubChem BioAssay (NCI).

The panel holds about 83,000 compounds, 20% with a hit somewhere; the sample as a whole holds those more often.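 Results are percent growth after 48 hours of single-concentration exposure. 100 means growth as in untreated cells, lower positive values show inhibition; negative values down to -100 show cell death.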 Activity calls are given as the source filed them. The calls were made as follows: active = growth percent below 10; inactive = the rest.

In this test the test system is HL-60(TB) leukemia. The experiment in a line: NCI-60 one-dose screen, 48 h (100 = growth as untreated, 0 = no growth, -100 = all killed). The settings on record: 10 µM unless noted.
With `Oc1ccc(C(c2ccc(O)cc2)c2ccc(Cl)cn2)cc1`, the growth was 101% (inactive).

For `COc1ccc(Nc2cc(NC(=O)CNc3cc(OC)c(Cl)c(OC)c3Cl)ncn2)cc1`, the growth is 75.1% (inactive). The figure for `O=C(N/N=C/c1ccc(Cl)cc1)c1ccc(C(F)(F)F)nc1Nc1cccc(C(F)(F)F)c1` is -37.2% (active). `CCn1c2c(c3ccccc31)SC1c3cccn3CCN1C2=S` (stereo not given): the growth was 87.5% (inactive). To `C=C(C)[C@@H]1CC[C@]2(C(=O)NCC(=O)O)CC[C@]3(C)[C@H](CC[C@@H]4[C@@]5(C)Cc6c([nH]c7ccccc67)C(C)(C)[C@@H]5CC[C@]43C)[C@@H]12` belongs 101% (inactive); to `O=C(CCCCCCCC(=O)N1CCCCC1)N1CCCCC1`, 94.5% (inactive); to `Oc1c(Br)c(Br)c(O)c(Br)c1Br`, 94.3% (inactive).

For `COc1ccc2c(c1)N(CCO)C1=C(C(=O)OC1)C2c1cccc(F)c1` (stereo not given), the growth is -22.7% (active). The figure for `CN(C)c1ncnc2c1cnn2C` is 108% (inactive). The figure for `C=C1C(=O)O[C@H]2[C@H]1CC/C(COC(=O)NCCOCCOCC(=O)Nc1ccc(OC)c(C(N)=O)c1O)=C\CC[C@@]1(C)O[C@@H]21` is -6.3% (active); for `O=c1cc(-c2ccccc2)[nH]c2ncc(-c3ccc(F)cc3)n12` it is 18.9% (inactive). The figure for `COC(=O)c1c2c(c(C)[n+]([O-])c1C)C(=O)C(NCc1ccccc1)=CC2=O` is -2.98% (active); for `COc1c(N2CC3CCCN(C(C)=O)C3C2)c(F)cc2c(=O)c(C(=O)N[C@H]3C(O)[C@@H](O)C(CO)O[C@H]3O)cn(C3CC3)c12` (stereo not given in full) it is 103% (inactive). Regarding `COc1cccc(NC(=O)c2c(-c3ccccc3)c(-c3ccccc3)n[nH]c2=O)c1`, the growth is 95.5% (inactive). To `COc1ccc(-c2nc(-c3nc4ccc(OC)cc4[nH]3)c3ccccn23)cc1` belongs 52.1% (inactive).

For `CCN(CC)CC(O)COc1c(Br)c(Br)c(Br)c2c1OC(C)(C)C2` (stereo not given), the growth was 14% (inactive).

For `Cc1cc(C)c(NC(=O)c2sc3nc4c(cc3c2N)CN(Cc2ccccc2)CC4)c(C)c1`, the growth is -10.3% (active). To `CSc1ccc(N2C(=N)C(=S)N(c3ccc(C)cc3)C2=O)cc1` belongs 101% (inactive); to `O=C1/C(=C/c2ccc(O)cc2)COc2ccc(O)c(O)c21`, -19.3% (active).

Turning to `Cc1ccc(C(F)(F)F)cc1N1CCN(C(=O)[C@H]2C[C@H]2c2ccc(C(F)(F)F)nc2)CC1`, the growth was 81.8% (inactive). The figure for `O=C1C=CC(=O)c2c(O)c(CO)c(CO)c(O)c21` is 64.2% (inactive). The figure for `COc1ccc(/C=C2\CN(C(=O)C(Cl)Cl)C/C(=C\c3ccc(OC)cc3)C2=O)cc1` is -11.9% (active); for `S=c1[nH]nc(CSc2ncnc3c2c(-c2ccccc2)cn3-c2ccc(Cl)cc2)o1` it is 101% (inactive).

As for `CCNC(=O)OCCc1c2ccccc2nc2ccccc12`, the growth is 95.1% (inactive).

For the compound `O=C(N/N=C\c1cc(Cl)ccc1O)N/N=C/c1cc(Cl)ccc1O`, the growth is 6.64% (active).
